High-throughput results from PubChem BioAssay.
pS6 MEF inh – Acumen qHTS Assay for Inhibitors of the mTORC1 Signaling Pathway in MEF (Tsc2-/-, p53-/-) Cells: Sytravon; Tsc2-/- p53-/- MEF, phospho-rpS6 immunofluorescence/PI, 24 h; Potency, µM (top dose mostly 38.3 µM), for the others: at the top dose activity change, negative = inhibition, hits mostly inhibitors; hit rate 0.78% among 44,000; AID 493208, 2011;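 further: plate controls were DMSO for no effect and rapamycin for full effect; nearly all actives have a fitted effect of over 50% in size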
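Compounds act on Tsc2-/-, p53-/- fibroblasts carrying an empty vector for 24 h before fixation and dual staining for phospho-S6 and DNA (propidium iodide). Values are percentages of cells above a rapamycin-defined pS6/PI threshold.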
S16 viability – Cell viability qHTS assay in S16 Pmp22-F2sN cells. AID 1508642, 2021. Potency, µM (top dose mostly 57.5 µM), without a hit: top-dose activity change, negative = cytotoxicity, usual class: cytotoxic. S16 Pmp22-F2sN Schwann cells viability, CellTiter-Glo, 24 h. hit rate 0.48% among 43,000; further: nearly all actives have a fitted effect of over 65% in size
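Luminescence from CellTiter-Glo, read by CCD camera after a 15 min room-temperature incubation, served as the viability signal. Reporter Schwann cells (S16 Pmp22-F2sN) had been treated with pin-transferred compounds for 24 h at 37C.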
p53null 32C kill – qHTS Screen for Compounds that Selectively Target Cancer Cells with p53 Mutations: Cytotoxicity of p53 Null Cells at the Permissive Temperature; Potency, µM (titrated, usually from 46.1 µM), without a hit: at the highest dose activity change, negative = cytotoxicity, usual class: cytotoxic; hit rate 0.62% among 55,000; H1299-neo p53 null cells, ATP luminescence, 24 h, 32C;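 further: 0% = DMSO only and -100% = full killing by 100 µM tamoxifen; nearly all actives have a fitted effect of over 55% in size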
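H1299-neo (p53 null) cells, 600/well, treated 24 h at 32C with compound up to 46 uM; ATPlite luminescence viability, normalized to DMSO and 100 uM tamoxifen; AC50 by Hill fit.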
OvCa metastasis – Primary qHTS assay for Inhibitors of ovarian cancer metastasis using an organotypic tumor microenvironment (TME) model; SKOV3ip1-GFP adhesion/invasion on 3D omental model, fluorescence; Potency, µM (doses to about 45.8 µM), for inactives: at the top dose activity change, negative = inhibition, hits mostly inhibitors; hit rate 0.1% among 46,000; AID 1963576, 2024;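 further: plate controls were DMSO wells for no effect and tomatine positive control wells for full effect; nearly all actives have a fitted effect of over 65% in size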
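Adhesion/invasion was scored as fixed GFP-labeled SKOV3ip1 cell counts (488/509 nm), normalized to DMSO and tomatine controls. Cancer cells in serum-free medium, with four compound doses (0.36-46 umol/L), sat 2 hr at RT then 16 hr at 37 C on a 48 hr fibroblast/mesothelial/ECM culture.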
PMP22 txn prim – Cell-based coincidence reporter assay to measure PMP22 gene transcription in S16 Pmp22-F2sN cells - Primary screen | AID 1508649, 2021 | Potency, µM (highest dose often 57.5 µM), inactives show at the highest dose activity change, negative = inhibition, usual class: inhibitors | hit rate 2% among 43,000 | S16 Pmp22-F2sN Schwann cells (luciferase reporters placed in the Pmp22 gene), FLuc/NLuc coincidence luminescence, 24 h; active means clear falling dose curves in both reporters; inconclusive means both reporters move, but less clearly or upward; inactive means either reporter flat; the % is the NLuc reporter signal
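Luminescent read-out of sequential FLuc and NLuc signals from a reporter embedded in the Pmp22 3' UTR of S16 Schwann cells, taken after 24 h compound exposure at 37C; compounds reducing both signals score as inhibitors of expression.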
p53null 39C tox – qHTS Screen for Compounds that Selectively Target Cancer Cells with p53 Mutations: Cytotoxicity of p53 Null Cells at the Nonpermissive Temperature; AID 904, 2007; Potency, µM (highest dose often 46.1 µM), without a hit: at the highest dose activity, negative = cell killing, actives largely listed as cytotoxic; H1299 p53-null (neo) cells, 39C, ATPlite viability, 24 h; hit rate 0.97% among 55,000;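 further: 0% = DMSO only and -100% = full killing by 100 µM tamoxifen; nearly all actives have a fitted effect of over 50% in size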
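Following overnight plating at 37C (600 cells/well), H1299-neo or H1299-p53A138V cells are dosed up to 46 uM. Incubation lasts 24 hr at 39C before ATP detection.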
Numbers without * were called inactive; i = inactive; ? = inconclusive; . = no result shown. This is a sample that favours compounds with a hit; in the whole collection about 3% have one here. Unless noted, the call rests on the fitted dose curve; in most records, active means well fitted curve in the direction sought with a large enough effect; inconclusive means small, poorly fitted or top-dose-only effect, or another doubt; inactive means no such curve, though single readings can be large; an effect the other way counts as inactive or inconclusive. Unless noted, on the % scale 0 is the no-effect control and ±100 the full control effect; potency means the concentration at half of the fitted maximal effect.

SMILES	pS6 MEF inh	S16 viability	p53null 32C kill	OvCa metastasis	PMP22 txn prim	p53null 39C tox
Brc1ccc(Nc2c3c(nc4nncn24)CCC3)cc1	5.85µM*	-25.4%	-7.0%	0.5%	?	-12.2%
O=C(NC1CC1)c1cccc(-c2ccc3c(NC(=O)C4CC4)n[nH]c3c2)c1	.	.	.	-25.3%	.	.
Cc1cc(S(=O)(=O)NCC(c2ccco2)S(=O)(=O)c2cccs2)ccc1F (centres undefined)	-12.6%	10µM*	5.4%	-5.7%	8.97µM*	15.4%
Cc1ccc(NS(=O)(=O)c2cc(-c3cc(C)no3)ccc2C)c(Cl)c1	-1.0%	1.9%	-4.2%	1.0%	?	?
CC(C)Cc1ccc(S(=O)(=O)N2CCC(c3ccncc3)CC2)cc1	18.5µM*	?	?	?	?	?
CCCCN(C)CC(O)Cn1cc(/C=C/C(=O)c2ccc(OC)c(OC)c2)c2ccccc21 (centres undefined)	?	-23.9%	?	-22.2%	?	12.6µM*
CC1CCN(c2ccc(-c3cccc(NS(=O)(=O)c4ccc(F)cc4F)c3)nn2)CC1	-7.2%	.	10µM*	1.0%	.	10µM*
CC(C)c1nnc(NC(=O)c2nc(SCc3ccc(F)cc3)ncc2Cl)s1	-3.1%	8.0%	-12.4%	6.9%	-4.4%	-13.2%
CN(C)c1ccc(C(=O)NCCCCCCC(=O)NO)cc1	.	.	.	16.1%	.	.
Cc1ccc(Nc2nc(Nc3ccc(C)c(C)c3)nc(N3CCOCC3)n2)cc1C	1.04µM*	?	-4.2%	i	-0.3%	24.4%
O=C(Nc1cccc(Nc2ncc(Br)c(NCCc3cnc[nH]3)n2)c1)N1CCCC1	.	.	.	14.5%	.	.
COC(=O)N/N=C/c1c(C)nn(-c2cccc(Cl)c2)c1Cl	.	.	6.2%	.	.	.
OC[C@H]1O[C@@H](O[C@H]2[C@@H](O)[C@@](O)(CO)O[C@@H]2CO)[C@H](O)[C@@H](O)[C@@H]1O	.	.	.	-9.8%	.	.
Cc1cccc(C)c1NC(=O)CSc1nc(-c2cccs2)cc(C(F)(F)F)n1	?	9.2%	9.3%	i	-23.0%	-11.4%
CCCCCCn1c(/C=C/c2ccccc2)nc2ccccc21	7.7%	-20.0%	-21.9%	-0.1%	-49.9%	12.6µM*
CCc1ccc(NC(=O)C2CCC(CNS(=O)(=O)c3ccc4c(c3)CC(C)N4C(C)=O)CC2)cc1 (centres undefined)	?	-3.9%	-0.6%	4.5%	-24.4%	-9.9%
O=C(C1CC1)N1CCc2cc(Br)cc(S(=O)(=O)Nc3ccc(C(F)(F)F)cc3)c21	?	8.0%	?	i	?	15.8µM*
COc1ccc(Nc2nc3c(S(=O)(=O)c4ccccc4)nnn3c3ccsc23)cc1OC	-5.4%	13.5%	-4.5%	-7.3%	-6.9%	1.7%
Cc1ccc(C)c(NC(=O)c2nc(S(=O)(=O)Cc3ccc(F)cc3)ncc2Cl)c1	2.07µM*	?	-0.6%	11.2µM*	7.61µM*	?
Cc1nc2c(C(=O)NCCc3ccc(Cl)cc3)c[nH]n2c(=O)c1Cc1ccccc1F	-6.5%	17.7%	?	i	-32.1%	?
CCC(C)S(=O)(=O)c1oc(-c2ccc(F)cc2)nc1S(=O)(=O)c1ccc(F)cc1 (centres undefined)	0.826µM*	6.31µM*	25.1µM*	3.55µM*	2.53µM*	-17.5%
CCc1ccc(NC(=O)Nc2ccccc2OCc2cc(=O)n3ccccc3n2)cc1	3.1%	0.2%	?	-6.1%	?	2µM*
COCCCNC(=O)c1c(NC(=O)c2nc(S(C)(=O)=O)ncc2Cl)sc2c1CCCC2	-29.4%	3.55µM*	-7.8%	-3.4%	1.96µM*	2.2%
Cc1cccc(N2CCN(C(=O)c3ccc4c(c3)N(Cc3ccccc3F)C(=O)c3ccccc3S4=O)CC2C)c1 (centres undefined)	-9.6%	10.9%	-0.8%	i	9.04µM*	1.1%
CC(C)NC(=O)c1cc2c(s1)CCCC2	.	.	?	.	.	10µM*
SMILES	pS6 MEF inh	S16 viability	p53null 32C kill	OvCa metastasis	PMP22 txn prim	p53null 39C tox
Cc1ccc2nc(NCCN)c3ncc(C)n3c2c1	.	.	.	41.7%	.	.
COc1ccc(CNC(=O)c2cc(-c3ccc(OC)cc3)nc3n[nH]c(-c4cccc([N+](=O)[O-])c4)c23)cc1	0.6%	3.4%	4.0%	-7.8%	?	14.3%
COc1cc(Cl)c(NS(=O)(=O)c2ccc3c(c2)CC(C)N3C(=O)C2CCC2)c(OC)c1 (centres undefined)	-1.9%	?	18.9%	-1.2%	11.9µM*	-9.3%
O=S(=O)(c1cccc(Cl)c1)n1c(/C=C/c2ccccc2Cl)nc2ccccc21	-10.6%	12.6µM*	1.26µM*	-13.9%	?	2.82µM*
Cc1cc(-c2ccc(CC(=O)Nc3ccc(-c4cccnc4)cc3)cc2)ccn1	.	.	.	-11.8%	.	.
CC1CCCN(c2ncnc3c2cnn3-c2ccc(F)cc2)C1 (centres undefined)	10.6%	10.9%	2.82µM*	-1.5%	3.0%	?
CCCc1cc(=O)n2[nH]c(-c3ccc(C)cc3)nc2n1	-2.1%	-12.9%	?	-4.8%	?	-30.5%
CCN(CC)CCn1c(=N)n(CCOc2ccccc2Cl)c2ccccc21	5.85µM*	28.2µM*	-20.8%	?	?	3.16µM*
COc1ccc(CNC(=O)c2cc(-c3ccc(OC)c(OC)c3)nc3n[nH]c(-c4ccc(C)cc4)c23)cc1	14.7µM*	-12.6%	-12.0%	?	?	-1.7%
OC[C@H]1O[C@@H](Oc2ccc(O)cc2)[C@H](O)[C@@H](O)[C@H]1O	.	.	.	10.8%	.	.
COc1ccc(C(=O)NC(c2ccc(Cl)cc2)c2cc(Cl)c3cccnc3c2O)cc1 (centres undefined)	1.7%	3.98µM*	?	1.6%	?	17.0%
CCOc1ccc(C(=O)Nc2ccc(-n3nncc3-c3ccc(OC)cc3)cc2)cc1	11.4%	-13.6%	3.4%	3.2%	15.8%	-7.4%
Cc1ccccc1NC(=O)CSc1ncc2c(n1)-c1ccccc1N(C)S2(=O)=O	-3.0%	0.3%	-7.0%	-9.5%	10.6%	2.8%
CCOc1ccc2nc(N3CCN(C(=O)CS(=O)(=O)c4ccc(F)cc4)CC3)sc2c1	-7.9%	?	10µM*	-8.6%	?	?
CCC(=O)C1=C(c2ccc(F)cc2)N(C(=O)CC)n2cnnc2S1	11.7µM*	?	-2.1%	i	?	-1.1%
